Screening data (PubChem)
Shown are actives, neighbours in structure and some others; about 21% of the full set was active somewhere.
Pf growth 48h: P. falciparum growth inhibition at 48 hours (one generation); P. falciparum luciferase growth in erythrocytes, 48 h; Potency, µM (doses to about 28.7 µM), for inactives: top-dose activity change, negative = inhibition, most hits filed as inhibitors; 310,000 compounds, 5.9% hits; AID 504832; further: potency means the concentration at half of the fitted maximal effect; on the % scale 0 is the no-effect control and ±100 the full control effect
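Cell-based growth assay: transgenic P. falciparum expressing firefly luciferase, cultured in red cells within RPMI 1640 containing 0.5% w/v Albumax, 24 mM bicarbonate and gentamycin. A drop in luciferase activity indicates inhibition.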
Cycloheximide cs: counter-screen for Shiga toxin inhibitors: cycloheximide protein synthesis inhibition. max response, %. cell reporter, cycloheximide protein synthesis inhibition counterscreen. 300,000 compounds, 12% hits. AID 2314; in the data active means max response mostly above about 13%, no sharp cut-off; inactive means mostly below about 14%; further: read at 38.3 µM for the half of the compounds with a filed dose; 0% is about no effect
Shiga inhibitor: inhibitors of Shiga toxin in Vero cells; inhibition, % at 38.7 µM; Vero cells, Shiga toxin protein synthesis inhibition reporter; 290,000 compounds, 9.2% hits; in the data active means inhibition mostly above about 28%, no sharp cut-off; inactive means mostly below about 43%; further: 0% is about no effect
Pf growth 96h: P. falciparum growth inhibition at 96 hour, primary screen for plastid delayed-death inhibitors. P. falciparum luciferase reporter growth, 96 h. Potency, µM (series often up to 28.7 µM), for the others: at the highest dose activity change, negative = inhibition, actives largely listed as inhibitors. 320,000 compounds, 6.9% hits. AID 504834; further: potency means the concentration at half of the fitted maximal effect; on the % scale 0 is the no-effect control and ±100 the full control effect
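Infected RBCs, 2% Hct / 0.05% parasitemia final; luciferase-reporter P. falciparum; cpd 96 h, 37 C, 5% CO2; luciferase detection reagent; luminescence.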
Numbers without * were called inactive; ? = inconclusive; / = no result given; [ ] = remark or other dose. Unless noted, the call rests on the fitted dose curve; in most records, active means well fitted inhibition curve with a large enough effect; inconclusive means small, poorly fitted or top-dose-only effect, or another doubt; inactive means no such curve, though single readings can be large or run the other way.

SMILES	Pf growth 48h	Cycloheximide cs	Shiga inhibitor	Pf growth 96h
Fc1ccc(OCc2nnc(-c3ccccc3Br)o2)c(Cl)c1	-8%	15*	109*	?
O=C(O)c1cc([N+](=O)[O-])cc2c1nnn2O	9%	8	-9	-9%
COc1ccc(-c2oc3ccc(-c4cc(OC)c(OC)c(OC)c4)cc3c2C(=O)c2ccc(OC)nc2)cc1	?	-2	-7	?
Cc1nnc(CN(C)C(=O)c2cc(COc3ccc(F)cc3Cl)on2)o1	107%	38*	93*	32%
CCNC(=S)NNC(=O)c1ccc(OC)cc1	13%	1	11	?
COC(=O)c1ccccc1NC(=O)C(C)NS(=O)(=O)c1ccc(OC)cc1 (stereo unspecified)	1.3µM*	3	-8	/
O=C(CCCc1ccccc1)Nc1ccccc1[N+](=O)[O-]	67%	37*	27*	4%
CCOC(=O)c1cnc2ccc(C(=O)OC)cc2c1NCCc1ccc(OC)c(OC)c1	10µM*	1	-12	1%
O=C(Nc1ccccc1)c1ccc(-c2ccccc2C(F)(F)F)o1	?	46*	73*	?
CC(=O)c1cccc(NC(=O)CN2CCc3cc4c(cc3C2C)OCCCO4)c1 (stereo unspecified)	?	-2	11	?
O=c1[nH]c(=S)[nH]c(O)c1N=Nc1ccc(OC(F)F)cc1	6%	19	37	11%
COc1ccc(Cl)cc1NC(=O)CN(C)C(=O)c1cc2c(F)cccc2s1	7.4µM*	/	/	?
CCOc1ccc(S(=O)(=O)Nc2nc3ccccc3nc2N2CCN(C)CC2)cc1	7%	7	-5	3.7µM*
COc1ccccc1N1CCN(c2ncnc3c2oc2ccccc23)CC1	?	8.6*	27	-27%
O=C(N/N=C/c1ccco1)c1cnccn1	-11%	-1	9	62%
Cc1ccc(NS(=O)(=O)c2cc(OCC(N)=O)c(C)cc2Cl)cc1C	12µM*	-3	-12	?
C=CCN(CC=C)C(=O)C1CCN(S(=O)(=O)c2ccc(N3CCCC3=O)cc2)CC1	-19%	-1	-2	7.4µM*
CN(C)c1ccc(NC(=O)Cc2ccccc2)c2ccccc12	-1%	15*	33	-1%
COCc1ccc(C(=O)N2CCCC(Nc3ccc(F)c(F)c3)C2)s1 (stereo unspecified)	-8%	-2	12	-6%
O=C(Nc1ccccc1N1CCOCC1)c1ccc(Cl)nc1	-28%	-2	-3	?
Cc1ccc(-c2cc(-c3ccco3)c3c(N)c(C(=O)NN)oc3n2)cc1	4.7µM*	0	14	?
COc1ccc(N(CC(=O)N2CCCCCC2)S(C)(=O)=O)cc1Cl	?	2	12	-29%
COc1cccc(CC2(CO)CCCN(Cc3ccc(C)s3)C2)c1 (stereo unspecified)	?	-1	-5	?
O=C(c1ccc(CS(=O)(=O)c2ccc(Br)cc2)o1)N1CCCC1	/	-2	23	7.4µM*
N#CCCN(C(=O)COC(=O)c1cc2ccccc2oc1=O)c1ccccc1	9%	/	/	10%
SMILES	Pf growth 48h	Cycloheximide cs	Shiga inhibitor	Pf growth 96h
Cc1cc(NC(=O)CCC(=O)N(c2ccc(F)cc2)C(C(=O)NC2CCCC2)c2cccnc2)no1 (stereo unspecified)	?	-4	2	-27%
CCOc1cccc(Nc2cc3n(c(=O)n2)CCc2cc(OC)c(OC)cc2-3)c1	?	7	-4	3.7µM*
Cn1c(O)c(C2=c3ccccc3=NC2=O)sc1=Nc1ccc(Cl)cc1	22%	7.0*	7	-5%
CCOC(=O)/C(C#N)=C/c1cc(C)n(-c2ccc(Br)cc2)c1C	/	-4	-6	6%
Cc1cc(Br)ccc1SCC(=O)OCC(=O)Nc1ccc2[nH]c(=O)[nH]c2c1	0%	/	/	23%
O=C1c2ccccc2C(O)(c2ccccc2)N1c1ccncc1 (stereo unspecified)	12µM*	-5	-11	?
C/C(Cc1nnn(-c2cc(C)on2)n1)=N\O	64%	-1	10	69%
N#Cc1cnc2sc3ccccc3n2c1=N	/	47*	51*	-19%
Cc1c(C(=O)Nc2ccc(C(F)(F)F)cc2)sc2ncn(CC(=O)N3CCN(c4ccccn4)CC3)c(=O)c12	6%	-1	10	?
c1ccc2c(c1)Oc1cccc3cccc-2c13	34%	12*	25*	-3%
CCOc1ccc(N/C=C/C(=O)c2ccccc2)c([N+](=O)[O-])c1	-49%	59*	46*	?
CNc1ncc(C(=O)c2ccc(Cl)c(Cl)c2)s1	82%	38*	94*	107%
O=C(Nc1ccccc1Cl)c1cnccn1	18%	11	41	-83%
O=C(CCc1ccccc1)NC(=S)Nc1cccc(C(=O)O)c1	144%	58*	103*	0%
Cc1cc(Nc2ccccc2)n(C(=O)c2ccccc2)n1	12%	47*	73	/
CCc1ccccc1NC(=O)Nc1ccc(F)cc1	0%	14*	31	?
CCOC(=O)C1C(c2cccs2)NC(=O)N(C)C1(O)C(F)(F)F (stereo unspecified)	32%	-3	-3	76%
O=C(NCCc1c[nH]c2ccccc12)c1ccc(-n2cnnn2)cc1	?	5	25	1%
CN(C(=O)c1cccc(NC(=O)c2cccs2)c1)c1ccccc1	19%	-3	-18	-6%
Cc1cc2cc(CCNC(=O)CCCc3ccccc3)c(=O)[nH]c2cc1C	-17%	9	8	-16%
CC(C)CCN(C(=O)C1=COCCO1)c1c(N)n(Cc2ccccc2)c(=O)[nH]c1=O	0%	/	/	8%
O=NCc1ccc([N+](=O)[O-])o1	?	/	/	13µM*
COC(=O)c1ccc(COn2nnc3ccccc32)cc1	306%	39*	97*	295%
O=C(N/N=C/c1cccs1)c1cccc(S(=O)(=O)Nc2ccc(Cl)cc2)c1	-1%	2	-3	-17%
O=C(O)c1ccc(-c2ccc(-c3ccccc3)cc2)s1	101%	23*	37	145%
Cc1ccc(O)c(NC(=O)c2cc(-c3ccccc3)on2)c1	?	66*	/	0%
NSc1nc(N)c2nc(-c3ccccc3)c(-c3ccccc3)nc2n1	-6%	-2	-11	?
COc1ccccc1CNS(=O)(=O)c1ccc(-c2cnc(C3CC3)o2)cc1	8%	-1	-3	?
CCOc1ccc(N2CC(C(=O)NCc3ccc4c(c3)OCO4)CC2=O)cc1 (stereo unspecified)	-4%	5	-11	?
CCOC(=O)CC1=NN(c2ccccc2)C(=O)C1	-10%	-2	5	36%[5.75 µM]
